The text below walks through data of PubChem BioAssay.

Focal adhesion kinase 1 (Homo sapiens), sequence (Q05397 whole entry, looked up): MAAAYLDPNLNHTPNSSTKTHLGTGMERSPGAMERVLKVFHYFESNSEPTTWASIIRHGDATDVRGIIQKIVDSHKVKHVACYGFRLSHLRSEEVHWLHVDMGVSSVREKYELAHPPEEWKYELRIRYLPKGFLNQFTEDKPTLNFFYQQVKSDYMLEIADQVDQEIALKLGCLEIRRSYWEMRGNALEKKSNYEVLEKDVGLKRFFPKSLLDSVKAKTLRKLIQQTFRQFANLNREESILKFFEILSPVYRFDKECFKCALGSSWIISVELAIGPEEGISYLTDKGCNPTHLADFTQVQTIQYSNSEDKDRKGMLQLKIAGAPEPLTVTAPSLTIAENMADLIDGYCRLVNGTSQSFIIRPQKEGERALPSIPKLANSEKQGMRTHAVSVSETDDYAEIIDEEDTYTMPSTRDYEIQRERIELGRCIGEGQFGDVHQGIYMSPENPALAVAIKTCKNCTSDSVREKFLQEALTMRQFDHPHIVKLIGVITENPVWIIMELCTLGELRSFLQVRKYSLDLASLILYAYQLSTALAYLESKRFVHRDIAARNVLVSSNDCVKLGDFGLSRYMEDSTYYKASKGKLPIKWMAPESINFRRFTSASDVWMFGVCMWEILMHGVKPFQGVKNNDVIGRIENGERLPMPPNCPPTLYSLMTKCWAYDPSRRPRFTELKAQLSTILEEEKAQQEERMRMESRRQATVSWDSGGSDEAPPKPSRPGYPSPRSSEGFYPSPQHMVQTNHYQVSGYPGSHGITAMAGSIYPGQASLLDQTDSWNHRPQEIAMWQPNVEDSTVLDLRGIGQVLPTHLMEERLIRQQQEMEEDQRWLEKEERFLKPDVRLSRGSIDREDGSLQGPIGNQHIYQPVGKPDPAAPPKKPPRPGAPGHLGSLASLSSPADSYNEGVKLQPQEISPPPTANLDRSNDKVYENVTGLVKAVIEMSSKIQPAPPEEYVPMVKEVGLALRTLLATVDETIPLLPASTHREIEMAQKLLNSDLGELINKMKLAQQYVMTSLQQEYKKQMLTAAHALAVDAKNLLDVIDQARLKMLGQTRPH

One test addresses Focal adhesion kinase 1 (Homo sapiens) (UniProt Q05397). As to the kind of experiment: PTK2 protein binding on printed compound slides – biochemical, small-molecule microarray, 635/667 nm fluorescence, BSA, DTT, primary screen (AID 1130).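 Also: composite of spot emission at 667 nm and signal to noise over triplicate slides.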 The note with it: 635 nm fluorescence, higher = more signal.
As to `C=C[C@@H](COC(C)=O)N(Cc1ccc([N+](=O)[O-])cc1)S(=O)(=O)c1ccc(Br)cc1`, the composite z-score was 0.079.

`O=C1O[C@@H](c2ccccc2)[C@@H](c2ccccc2)N2[C@@H](c3ccc(O)cc3)[C@]3(C(=O)Nc4ccc(C#CC5(O)CCCCCC5)cc43)[C@@H](C(=O)N3CCCCCCC3)[C@H]12` returned a composite z-score of 2.74. `COC(=O)C[C@@H]1C[C@H](C)[C@]2(O1)C(=O)N(Cc1ccccc1)c1ccc(NC(C)=O)cc12` registered a composite z-score of -0.183. Regarding `CC(C)(C)N1CC=CC23O[C@@H]4C=CCOC(=O)[C@@H]4[C@H]2C(=O)N(CCCCCO)[C@@H]3C1=O` (some centres not stated), the composite z-score is -0.758. For the compound `C=CCN1C(=O)[C@]2(O[C@H](CCO)[C@@H]([Si](C)(C)c3ccc(OC)cc3)[C@@H]2C)c2cc(NC(=O)[C@H](C)O)ccc21`, the composite z-score turned out to be 0.937. Turning to `C=CC(=C)C1=CCO[C@@H]1[C@H]1CCCN1S(=O)(=O)c1ccccc1[N+](=O)[O-]`, the composite z-score is -0.318. In turn, `COc1ccc(NN2C(C(O)c3ccc(OC)c(OCc4ccccc4)c3)C=CC3C(=O)N(C4CCCCC4)C(=O)C32)cc1` (configuration not stated) had a composite z-score of 0.625. Compound `[N-]=[N+]=NCc1ccccc1[C@@H]1OC(c2ccc(OCCCO)cc2)=N[C@]1(Cc1ccccc1)C(=O)N1CCCCC1` returned a composite z-score of 0.0473. For the compound `CC(C)(C)N1CC=CC23O[C@@H]4/C=C\CCCOC(=O)C4[C@H]2C(=O)N(CCO)[C@@H]3C1=O` (some centres not stated), the composite z-score came to 0.19. As for `O=C1O[C@H](c2ccccc2)[C@H](c2ccccc2)N2[C@H]1[C@@H](C(=O)O)[C@]1(C(=O)Nc3ccc(C#CC4=CCCCC4)cc31)[C@H]2c1ccc(OCCO)cc1`, the composite z-score came to 0.638. The same measure, in the same setting: for `COC(=O)C[C@H]1O[C@]2(C(=O)N(Cc3ccccc3)c3ccc(NC(C)=O)cc32)[C@@H](C)[C@@H]1[Si](C)(C)c1ccc(OC)cc1` the value was -0.0722; for `CC(C)CNC(=O)[C@@H]1c2ccccc2C(=O)N(Cc2cc(C(F)(F)F)cc(C(F)(F)F)c2)[C@H]1c1ccc(CO)cc1`, 0.093; for `COc1ccccc1CN1C(=O)c2ccccc2[C@@H](C(=O)NCCN2CCOCC2)[C@@H]1c1ccc(CO)cc1`, -0.444.

In turn, `NCCCCCCNC(=O)[C@H]1C[C@H]2C(=O)NCC(=O)N2[C@H]1c1cccc(OCCO)c1` returned a composite z-score of 0.215.

For `COCCOC(=O)N1C(=O)[C@@]2(c3ccccc31)[C@H](C(=O)NC[C@H](O)c1ccccc1)[C@H]1C(=O)O[C@H](c3ccccc3)[C@H](c3ccccc3)N1[C@@H]2c1ccc(OCCO)cc1`, the composite z-score was 0.367.

On to `CC(C)N1CC=CC23O[C@@H]4C=CCOC(=O)[C@@H]4[C@H]2C(=O)N(CCO)[C@@H]3C1=O` (some centres not stated), for which the composite z-score was -0.346. In the case of `COC(=O)[C@@]1(Cc2ccccc2)[C@H]2c3cc(C(=O)N4CCCC4)n(C)c3C[C@H]2CN1C(=O)c1ccccc1`, the composite z-score stood at 1.73. On the same count and under the same terms, for `O=C1[C@]2(CO)C=C(Br)[C@@H](C[C@@H]2c2ccccc2)[C@@]12CO2` the value was -0.0687.

As for `CCCCC(O)C1C=CC2C(=O)N(C3CCCCC3)C(=O)C2N1Nc1ccc(OC)cc1` (configuration not stated), the composite z-score came out at 0.601. The compound `COc1ccc(C(O)C2C=CC3C(=O)N(c4ccccc4)C(=O)C3N2Nc2ccc([N+](=O)[O-])cc2)cc1OCc1ccccc1` (configuration not stated) came in with a composite z-score of 0.315. As for `Cc1ccc(S[C@]2(C(=O)NCc3ccccc3)CC(=O)N(Cc3ccccc3)[C@@H]2c2ccc(CO)cc2)cc1`, the composite z-score worked out at 0.691. `C=C(COC)/C(=C/C[C@H](OC(=O)c1ccncc1)c1cccc(OCCO)c1)c1cc(C(=O)OC)ccc1OC` registered a composite z-score of 0.381. Regarding `COC(=O)[C@@]1(Cc2ccccc2)[C@H]2c3cc(C(=O)N(C)C)n(Cc4cc(C)n(C)n4)c3C[C@H]2CN1C(=O)c1ccccc1`, the composite z-score came out at 0.57. As for `COC(=O)[C@@]1(Cc2ccccc2N=[N+]=[N-])COC(c2ccc(OCCCO)cc2)=N1`, the composite z-score stood at 0.676. With `CN1CCC(CCCO)=CC1c1ccc(CN2CCCC2)cc1` (configuration not stated), the composite z-score was -0.0595. Compound `CC(=CC1CCCCC1)[C@@H](NC(=O)c1ccc(C(F)(F)F)cc1)c1ccc(-c2ccccc2)cc1` yielded a composite z-score of -0.708.

A further test relates to Fibrinogen (Alexa647-labelled). As to the kind of experiment: Alexa647-fibrinogen binding to printed small molecules – biochemical, small-molecule microarray, 635/667 nm fluorescence, artefact control for SMM control-protein annotation, profiling panel (AID 1131).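 Also: z-score merges 667 nm fluorescence with per-spot signal-to-noise over triplicate slides.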 The settings on record: fibrinogen-A647 binding fluorescence, higher = more signal.
In turn, `C=CCC(OC(C)=O)[C@@H]1[C@@H](N(Cc2cccc3ccccc23)C(=O)c2cccc3ccccc23)c2cc(OCCCO)ccc2N1C(=O)c1ccc2ccccc2n1` (some centres not stated) came in with a composite z-score of 0.868. `COc1ccc(C(O)C2C=CC3C(=O)NC(=O)C3N2Nc2ccccn2)cc1OCc1ccccc1` (configuration not stated) came in with a composite z-score of 0.816. Consider `CCCN1C(=O)[C@@]2(CCC(=O)OC(C)(C)C)N=C(c3ccc(OCCCO)cc3)O[C@H]2c2ccccc21`, for which the composite z-score was found to be 0.274. For `COc1cccc(C(=O)O[C@H]2CC[C@]3(C)C4=C(CCC3C2(C)C)[C@]2(C)CC[C@H]([C@H](C)CCCC(C)C)[C@@]2(C)CC4)c1` (some centres not stated), the composite z-score is -0.133.

As to `COc1cc2c(cc1OC)CN(C(=O)[C@@H]1[C@H]3C(=O)O[C@H](c4ccccc4)[C@H](c4ccccc4)N3[C@H](c3ccccc3OCCO)[C@@]13C(=O)Nc1ccc(C#CCNC(N)=O)cc13)CC2`, the composite z-score came out at 0.933. Compound `CN(C)CCCCNC(=O)[C@H]1C[C@H]2C(=O)N[C@@H](Cc3ccccc3)C(=O)N2[C@H]1c1ccc(O)cc1` displayed a composite z-score of 0.986. As for `COc1ccc(CCN2C(=O)[C@@]3(Cc4ccccc42)c2ccccc2C(=O)N(Cc2ccccc2Cl)[C@H]3c2ccc(CO)cc2)cc1`, the composite z-score was -0.953.

`CCCCCCCCCCC(O)C1C=CC2C(=O)N(Cc3ccccc3)C(=O)C2N1n1cnnc1` (configuration not stated) came in with a composite z-score of 0.532.

`COCCOC(=O)N1C(=O)[C@@]2(c3cc(C#CCC(C(=O)OC)C(=O)OC)ccc31)[C@H](C(=O)N1CCN(c3ncccn3)CC1)[C@H]1C(=O)O[C@H](c3ccccc3)[C@H](c3ccccc3)N1[C@@H]2c1ccc(OCCO)cc1` yielded a composite z-score of 0.993. `C=C(COC)C(=O)CC[C@@H](OC(=O)c1cccnc1)c1ccc(CO)o1` came in with a composite z-score of 0.39.

With `C=C[C@@H](COC(C)=O)N(Cc1ccc([N+](=O)[O-])cc1)S(=O)(=O)c1ccc(Br)cc1`, the composite z-score came out at 0.958.

For the compound `O=C1O[C@@H](c2ccccc2)[C@@H](c2ccccc2)N2[C@@H](c3ccc(O)cc3)[C@]3(C(=O)Nc4ccc(C#CC5(O)CCCCCC5)cc43)[C@@H](C(=O)N3CCCCCCC3)[C@H]12`, the composite z-score was 0.962. The compound `COC(=O)C[C@@H]1C[C@H](C)[C@]2(O1)C(=O)N(Cc1ccccc1)c1ccc(NC(C)=O)cc12` showed a composite z-score of 0.458. `CC(C)(C)N1CC=CC23O[C@@H]4C=CCOC(=O)[C@@H]4[C@H]2C(=O)N(CCCCCO)[C@@H]3C1=O` (some centres not stated) gave a composite z-score of -2.1. Compound `C=CCN1C(=O)[C@]2(O[C@H](CCO)[C@@H]([Si](C)(C)c3ccc(OC)cc3)[C@@H]2C)c2cc(NC(=O)[C@H](C)O)ccc21` returned a composite z-score of 0.762. `C=CC(=C)C1=CCO[C@@H]1[C@H]1CCCN1S(=O)(=O)c1ccccc1[N+](=O)[O-]` registered a composite z-score of 0.802.

Turning to `COc1ccc(NN2C(C(O)c3ccc(OC)c(OCc4ccccc4)c3)C=CC3C(=O)N(C4CCCCC4)C(=O)C32)cc1` (configuration not stated), the composite z-score stood at 1.01. The same measure, in the same setting: the figure for `[N-]=[N+]=NCc1ccccc1[C@@H]1OC(c2ccc(OCCCO)cc2)=N[C@]1(Cc1ccccc1)C(=O)N1CCCCC1` is 0.39; for `CC(C)(C)N1CC=CC23O[C@@H]4/C=C\CCCOC(=O)C4[C@H]2C(=O)N(CCO)[C@@H]3C1=O` (some centres not stated) it is -0.233. Compound `O=C1O[C@H](c2ccccc2)[C@H](c2ccccc2)N2[C@H]1[C@@H](C(=O)O)[C@]1(C(=O)Nc3ccc(C#CC4=CCCCC4)cc31)[C@H]2c1ccc(OCCO)cc1` registered a composite z-score of 0.98. Still for that read-out and setting: the figure for `COC(=O)C[C@H]1O[C@]2(C(=O)N(Cc3ccccc3)c3ccc(NC(C)=O)cc32)[C@@H](C)[C@@H]1[Si](C)(C)c1ccc(OC)cc1` is 0.483; for `CC(C)CNC(=O)[C@@H]1c2ccccc2C(=O)N(Cc2cc(C(F)(F)F)cc(C(F)(F)F)c2)[C@H]1c1ccc(CO)cc1` it is -0.419; for `COc1ccccc1CN1C(=O)c2ccccc2[C@@H](C(=O)NCCN2CCOCC2)[C@@H]1c1ccc(CO)cc1` it is 0.234. `NCCCCCCNC(=O)[C@H]1C[C@H]2C(=O)NCC(=O)N2[C@H]1c1cccc(OCCO)c1` gave a composite z-score of 0.794.

With `COCCOC(=O)N1C(=O)[C@@]2(c3ccccc31)[C@H](C(=O)NC[C@H](O)c1ccccc1)[C@H]1C(=O)O[C@H](c3ccccc3)[C@H](c3ccccc3)N1[C@@H]2c1ccc(OCCO)cc1`, the composite z-score was 0.715. Take `CC(C)N1CC=CC23O[C@@H]4C=CCOC(=O)[C@@H]4[C@H]2C(=O)N(CCO)[C@@H]3C1=O` (some centres not stated): the composite z-score is -0.766.

`COC(=O)[C@@]1(Cc2ccccc2)[C@H]2c3cc(C(=O)N4CCCC4)n(C)c3C[C@H]2CN1C(=O)c1ccccc1` returned a composite z-score of 1.03.

Take `O=C1[C@]2(CO)C=C(Br)[C@@H](C[C@@H]2c2ccccc2)[C@@]12CO2`: the composite z-score came out at 0.262.

Regarding `CCCCC(O)C1C=CC2C(=O)N(C3CCCCC3)C(=O)C2N1Nc1ccc(OC)cc1` (configuration not stated), the composite z-score was 0.733. Same read-out and setting: the figure for `COc1ccc(C(O)C2C=CC3C(=O)N(c4ccccc4)C(=O)C3N2Nc2ccc([N+](=O)[O-])cc2)cc1OCc1ccccc1` (configuration not stated) is 0.995; for `Cc1ccc(S[C@]2(C(=O)NCc3ccccc3)CC(=O)N(Cc3ccccc3)[C@@H]2c2ccc(CO)cc2)cc1` it is -0.909; for `C=C(COC)/C(=C/C[C@H](OC(=O)c1ccncc1)c1cccc(OCCO)c1)c1cc(C(=O)OC)ccc1OC` it is 0.317. Compound `COC(=O)[C@@]1(Cc2ccccc2)[C@H]2c3cc(C(=O)N(C)C)n(Cc4cc(C)n(C)n4)c3C[C@H]2CN1C(=O)c1ccccc1` registered a composite z-score of -0.103. `COC(=O)[C@@]1(Cc2ccccc2N=[N+]=[N-])COC(c2ccc(OCCCO)cc2)=N1`: the composite z-score was found to be 0.492. Consider `CN1CCC(CCCO)=CC1c1ccc(CN2CCCC2)cc1` (configuration not stated), for which the composite z-score is -0.294. Still for that read-out and setting: the figure for `CC(=CC1CCCCC1)[C@@H](NC(=O)c1ccc(C(F)(F)F)cc1)c1ccc(-c2ccccc2)cc1` is -0.134.
